Source: PubChem (National Center for Advancing Translational Sciences (NCATS))
Nrf2 activator – Nrf2 pathway activation; AREc32 ARE-luciferase reporter (MCF7-derived line), luminescence, 24 h; Potency, µM (top dose mostly 46.1 µM), for inactives: at the highest dose activation, usual class: activators; 410,000 compounds, 0.31% hits; AID 624171; note: % of control where 0% means no effect; nearly all actives have a fitted effect of over 65% in size
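Luminescent ARE reporter assay in AREc32_Fluc cells: overnight plating at 37 deg C, 24 hr compound incubation, Steady-Glo added, 30 min RT before reading.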
ELG1 DNA repair – inhibitors of ELG1-dependent DNA repair in HEK293T cells; HEK293T ELG1-luciferase reporter, luminescence, 16 h; DNA damage induced by 5-fluorouridine; Potency, µM (highest dose often 46.1 µM), without a hit: at the highest dose activity change, negative = inhibition, usual class: inhibitors; 330,000 compounds, 2.3% hits; AID 504467; note: % is set by controls: 0 for no effect and ±100 for the full control effect; nearly all actives have a fitted effect of over 55% in size
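Cells (2,000 per well) received 5-fluorouridine plus test compound or DMSO and were incubated 16 hr at 37 °C, 5% CO2. Luciferase activity was read by luminescence 30 min after ONE-Glo addition; signal suppression marked inhibition of damage-induced ELG1 function.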
A549 tox – kills or reduces viability of A549 cells in Nrf2 counter-screen | A549 ARE-Fluc cells, CellTiter-Fluor viability, 18-24 h | Potency, µM (highest dose often 46 µM), for inactives: at the highest dose activity change, negative = cytotoxicity, usual class: inhibitors | 390,000 compounds, 0.16% hits | AID 504648; note: % is set by controls: 0 for no effect and ±100 for the full control effect
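A549 ARE_Fluc cells in 5% FBS OPTI-MEM were exposed to compounds in concentration-response for 18-24 h at 37 deg C. Viability was read by CellTiter-Fluor fluorescence (Ex 405/Em 525) after 30 min, before the luciferase read.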
mIDH1 inhibitor – inhibitors of human mutant IDH1 R132H; IDH1-R132H enzyme, NADPH consumption, diaphorase/resazurin fluorescence; Potency, µM (doses to about 76.6 µM), inactives show top-dose activity change, negative = inhibition, most hits filed as inhibitors; 390,000 compounds, 0.093% hits; note: % is set by controls: 0 for no effect and ±100 for the full control effect; nearly all actives have a fitted effect of over 65% in size
Target sequence (O75874 whole entry R132H, stated change not applied): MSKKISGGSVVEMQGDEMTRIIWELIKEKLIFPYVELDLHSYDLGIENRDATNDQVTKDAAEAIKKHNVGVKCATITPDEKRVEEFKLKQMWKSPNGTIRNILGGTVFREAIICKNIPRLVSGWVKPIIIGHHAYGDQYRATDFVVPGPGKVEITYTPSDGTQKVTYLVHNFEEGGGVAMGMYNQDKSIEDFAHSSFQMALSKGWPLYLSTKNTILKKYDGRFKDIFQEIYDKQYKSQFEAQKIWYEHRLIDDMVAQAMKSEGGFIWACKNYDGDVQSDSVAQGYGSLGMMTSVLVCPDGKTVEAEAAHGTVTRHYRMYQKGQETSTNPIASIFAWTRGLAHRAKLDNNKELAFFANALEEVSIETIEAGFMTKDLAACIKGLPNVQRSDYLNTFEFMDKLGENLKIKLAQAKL
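IDH1-R132H (0.5 ug/mL) preincubated 30 min with compound, then NADPH (0.016 mM) and alpha-KG (2 mM) added; 80 min at RT, pH 7.5. Remaining NADPH coupled via diaphorase/resazurin to fluorescence (540/590 nm); concentration-response curves normalized to no-enzyme control.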
Nrf2 block – inhibitors of Nrf2 signaling; A549 ARE-Fluc reporter, luciferase luminescence, 18-24 h; Potency, µM (highest dose often 46 µM), without a hit: top-dose activity change, negative = inhibition, usual class: inhibitors; 360,000 compounds, 2.1% hits; note: % is set by controls: 0 for no effect and ±100 for the full control effect; nearly all actives have a fitted effect of over 60% in size
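A549 ARE_Fluc cells, 5000/well, 5% FBS OPTI-MEM; compounds in dose-response, 18-24 h at 37 °C/5% CO2; CellTiter-Fluor viability read (Ex 405/Em 525), then BugLite luciferase luminescence = Nrf2 activity.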
* marks the source's active call; other numbers are inactive results; [ ] = another dose, or the depositor's remark. Sampled rows, rich in hits. Any-hit rate of the full collection: about 3.8%. Calls come from the whole dose curve; as a rule, active = well fitted curve in the direction sought with a large enough effect; inconclusive = small, poorly fitted or top-dose-only effect, or another doubt; inactive = no such curve, though single readings can be large; an effect the other way counts as inactive or inconclusive. Potency is the fitted concentration of half-maximal effect.

Screening O=S(=O)(c1ccc2ccccc2c1)N1CCN(C(=S)Nc2ccc(F)cc2)CC1 returned Nrf2 activator 0%[9.22 µM], ELG1 DNA repair 18µM*, A549 tox -1%, mIDH1 inhibitor 5% and Nrf2 block inconclusive.
For O=C(Oc1c(Cl)cc(Cl)c2cccnc12)c1ccco1 the results were Nrf2 activator 11%, ELG1 DNA repair inconclusive, A549 tox inconclusive, mIDH1 inhibitor 8% and Nrf2 block 23µM*.
`COc1ccc(CCN(C)Cc2ccc(OC)c(OCc3ccccc3)c2)cc1OC` gave Nrf2 activator 0%, ELG1 DNA repair -25%, A549 tox -15%, mIDH1 inhibitor 3% and Nrf2 block -20%.
Screening CCOc1ccc(C(=O)c2cn(CC(=O)Nc3ccc(Cl)cc3)c3cc4c(cc3c2=O)OCCO4)cc1 returned Nrf2 activator 0%, A549 tox 0%, mIDH1 inhibitor -6% and Nrf2 block 8%.
For Cc1sc2ncn(CCn3cnc4sc(C)c(C)c4c3=O)c(=O)c2c1C the results were Nrf2 activator 0%, ELG1 DNA repair inconclusive, A549 tox -3%, mIDH1 inhibitor 4% and Nrf2 block 16µM*.
CCN(CC)Cc1cc(Nc2c3ccccc3nc3c4ccccc4n(C)c23)cc(CN(CC)CC)c1O was read as Nrf2 activator inconclusive, A549 tox 16µM*, mIDH1 inhibitor 7% and Nrf2 block inconclusive.
`Cc1nc2ccc(NS(=O)(=O)c3cccc([N+](=O)[O-])c3)cc2s1` gave Nrf2 activator 8%, ELG1 DNA repair inconclusive, A549 tox -12%, mIDH1 inhibitor 0% and Nrf2 block 18µM*.
For C=CCOC(=O)Nc1snnc1C the results were Nrf2 activator 0%, ELG1 DNA repair -1%, A549 tox 3% and mIDH1 inhibitor -5%.
`COc1ccc(CCNC(=O)c2ccco2)cc1OC` gave Nrf2 activator -1%, ELG1 DNA repair -13%, A549 tox 4%, mIDH1 inhibitor 6% and Nrf2 block 9%.
Screening CCN(CC)c1ccc(NC(=O)CCc2nc3cccnc3n2Cc2cccs2)c(C)c1 returned Nrf2 activator 4%, A549 tox 5%, mIDH1 inhibitor 6% and Nrf2 block -15%.
CCC1CSC(Nc2ccc(C(=O)/C=C/c3cccc(C)c3)cc2)=N1 (stereo not drawn) was read as Nrf2 activator 0%, ELG1 DNA repair -6%, A549 tox -18%, mIDH1 inhibitor 4% and Nrf2 block 23µM*.
For S=C(Nc1ccc(Oc2ccccc2)cc1)N1CCN(c2ccccn2)CC1 the results were Nrf2 activator 2%, ELG1 DNA repair inconclusive, A549 tox -21%, mIDH1 inhibitor 7% and Nrf2 block 16µM*.
For COc1ccc(CCn2c(-c3ccco3)nc3ccccc3c2=O)cc1OC the results were Nrf2 activator 0%, ELG1 DNA repair 10µM*, A549 tox -8%, mIDH1 inhibitor 4% and Nrf2 block inconclusive.
`COc1ccc(N2CCN(c3nc4c(c(=O)n(C)c(=O)n4C)n3Cc3ccccc3)CC2)cc1` gave Nrf2 activator 3%, ELG1 DNA repair inconclusive, A549 tox -19%, mIDH1 inhibitor 4% and Nrf2 block inconclusive.
For CC(C)NC(=O)C1(S(=O)(=O)c2ccccc2)CC=CC1 the results were Nrf2 activator 0%, ELG1 DNA repair -3%, A549 tox 2%, mIDH1 inhibitor -1% and Nrf2 block 6%.
Screening CCCn1c(SCC(=O)N2CCN(c3ccc(OC)cc3)CC2)nc2c1c(=O)n(C)c(=O)n2C returned Nrf2 activator 0%, ELG1 DNA repair 21µM*, A549 tox -5%[1.84 µM], mIDH1 inhibitor 5% and Nrf2 block -4%.
`CN(Cc1ccccc1)S(=O)(=O)c1ccc(NC(=O)c2cc(=O)c3ccccc3o2)cc1` gave Nrf2 activator 0%, A549 tox -1%, mIDH1 inhibitor 0% and Nrf2 block inconclusive.
`O=C(/C=C/c1ccc(F)cc1)NC(=S)Nc1ccccc1C(=O)NC1CCCCC1` gave Nrf2 activator 0%, ELG1 DNA repair 18%, A549 tox -8%, mIDH1 inhibitor 0% and Nrf2 block -7%.
CCOC(=O)C1=C(CSCc2ccccc2)NC(=O)NC1c1cc(C)ccc1C (stereo not drawn) was read as Nrf2 activator 0%, ELG1 DNA repair inconclusive, A549 tox inconclusive, mIDH1 inhibitor 3% and Nrf2 block 18µM*.
`CC(C)c1nc2ccc(C(=O)NCc3ccc(N(C)C)cc3)cc2o1` gave Nrf2 activator -1%, A549 tox 8% and mIDH1 inhibitor -16%.
Screening COc1ccccc1CNC(=O)C1CCN(S(=O)(=O)Cc2ccccc2)CC1 returned Nrf2 activator 0%, A549 tox 0%, mIDH1 inhibitor 18% and Nrf2 block 20%.
Screening COc1cccc(/C=C/C(=O)Nc2ccc(N3CCOCC3)cc2)c1OC returned Nrf2 activator 3%, ELG1 DNA repair inconclusive, A549 tox 1%, mIDH1 inhibitor 2% and Nrf2 block inconclusive.
Screening CC(=O)c1cn(CCOc2cc(C)ccc2C)c2ccccc12 returned Nrf2 activator 2%[9.22 µM], ELG1 DNA repair 11%, A549 tox -1%, mIDH1 inhibitor 5% and Nrf2 block 6.5µM*.
COc1ccc(-c2cc(C(=O)Nc3cc(OC)c(OC)c(OC)c3)no2)cc1OC was read as Nrf2 activator 1%, ELG1 DNA repair -8%, A549 tox 6% and mIDH1 inhibitor 4%.
CCCN(CC1CC1)C(=O)CSc1ncnc2sc(C)c(C)c12 was read as Nrf2 activator 1%, ELG1 DNA repair 18µM*, A549 tox -1%, mIDH1 inhibitor 8% and Nrf2 block inconclusive.
`COc1ccc(C(=O)N2N=C(c3cccs3)CC2c2ccccc2O)cc1` (stereo not drawn) gave Nrf2 activator 7%, ELG1 DNA repair inconclusive, A549 tox inconclusive, mIDH1 inhibitor -14% and Nrf2 block 18µM*.
`Cc1cccc(-c2n[nH]c(=S)n2/N=C/C=C/c2ccco2)c1` gave Nrf2 activator 2.5µM*, ELG1 DNA repair 1%, A549 tox -3%, mIDH1 inhibitor -19% and Nrf2 block -6%.
CC(C)N1C(=O)C(Cc2nc3ccccc3c(=O)n2-c2ccccc2)c2ccccc21 (stereo not drawn) was read as Nrf2 activator 3%, ELG1 DNA repair -2%, A549 tox -12%, mIDH1 inhibitor 2% and Nrf2 block 2%.
`Cc1ccccc1CNC(=O)c1ccc(CSc2nc3cccnc3n2Cc2ccccc2)cc1` gave Nrf2 activator 4%, A549 tox -4%, mIDH1 inhibitor 0% and Nrf2 block -21%.
